# Test results as given in paper PMC7862700, “An all-to-all approach to the identification of sequence-specific readers for epigenetic DNA modifications on cytosine”.
# Assays:
# Test in all cases: DAPPL (digital affinity profiling via proximity ligation, sequencing); 10 mM Tris-HCl pH 7.5, 50 mM NaCl, 1 mM DTT, 4% glycerol, room temperature, 30 min; GST-TFs on glutathione beads, 16-mer random dsDNA library, 0.1% formaldehyde crosslink after washing; high values mean tight binding
# FLI1 = target: T1, FLI1 (Homo sapiens, UniProt Q01543 1-452); settings: protein: recombinant; tags: N-terminal GST; dsDNA, one strand shown
# T1 sequence: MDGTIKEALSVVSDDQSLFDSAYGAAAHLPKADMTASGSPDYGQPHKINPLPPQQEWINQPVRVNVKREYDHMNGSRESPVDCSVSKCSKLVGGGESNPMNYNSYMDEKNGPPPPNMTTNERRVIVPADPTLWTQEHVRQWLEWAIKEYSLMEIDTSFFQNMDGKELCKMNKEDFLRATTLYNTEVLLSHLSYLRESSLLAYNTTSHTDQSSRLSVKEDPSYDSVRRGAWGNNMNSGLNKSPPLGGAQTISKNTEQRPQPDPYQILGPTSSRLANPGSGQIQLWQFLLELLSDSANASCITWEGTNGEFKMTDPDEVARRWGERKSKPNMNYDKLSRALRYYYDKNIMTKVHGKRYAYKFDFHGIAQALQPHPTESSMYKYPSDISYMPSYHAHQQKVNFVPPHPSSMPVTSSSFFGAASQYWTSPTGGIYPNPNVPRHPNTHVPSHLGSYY
# How it was run: (§1)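 Human transcription factors fused to GST were expressed in yeast, captured on glutathione beads, given DNA barcodes and pooled with a GST-only negative control. Pools were incubated with 200 nmole of a 16-mer random double-stranded DNA library in Tris/NaCl/DTT/glycerol buffer at room temperature for 30 min. They were then washed, crosslinked with 0.1% formaldehyde, proximity-ligated (BsaI/T4 ligase, 1 h, 37 °C), PCR-amplified and sequenced on an Illumina NextSeq500. Binding signal is each 6-mer's read frequency for a factor divided by its frequency for the GST control.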
# ELK1 = target: T2, ELK1 (Homo sapiens, UniProt P19419 1-428); settings: protein: recombinant; tags: N-terminal GST; dsDNA, one strand shown
# T2 sequence: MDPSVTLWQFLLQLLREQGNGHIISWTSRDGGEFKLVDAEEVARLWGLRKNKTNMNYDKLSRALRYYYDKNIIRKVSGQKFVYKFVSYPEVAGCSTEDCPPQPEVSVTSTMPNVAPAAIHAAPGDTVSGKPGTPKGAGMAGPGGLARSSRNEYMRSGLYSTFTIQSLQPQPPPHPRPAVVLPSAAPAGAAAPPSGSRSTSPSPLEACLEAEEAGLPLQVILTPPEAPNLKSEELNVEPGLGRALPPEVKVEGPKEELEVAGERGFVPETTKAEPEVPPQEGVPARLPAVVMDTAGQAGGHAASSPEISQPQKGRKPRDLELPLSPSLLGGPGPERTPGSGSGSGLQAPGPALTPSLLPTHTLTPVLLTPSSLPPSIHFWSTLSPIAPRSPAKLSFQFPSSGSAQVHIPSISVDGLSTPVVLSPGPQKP
# How it was run: as §1
# GABPA = target: T3, GABPA (Homo sapiens, UniProt Q06546 1-454); settings: protein: recombinant; tags: N-terminal GST; dsDNA, one strand shown
# T3 sequence: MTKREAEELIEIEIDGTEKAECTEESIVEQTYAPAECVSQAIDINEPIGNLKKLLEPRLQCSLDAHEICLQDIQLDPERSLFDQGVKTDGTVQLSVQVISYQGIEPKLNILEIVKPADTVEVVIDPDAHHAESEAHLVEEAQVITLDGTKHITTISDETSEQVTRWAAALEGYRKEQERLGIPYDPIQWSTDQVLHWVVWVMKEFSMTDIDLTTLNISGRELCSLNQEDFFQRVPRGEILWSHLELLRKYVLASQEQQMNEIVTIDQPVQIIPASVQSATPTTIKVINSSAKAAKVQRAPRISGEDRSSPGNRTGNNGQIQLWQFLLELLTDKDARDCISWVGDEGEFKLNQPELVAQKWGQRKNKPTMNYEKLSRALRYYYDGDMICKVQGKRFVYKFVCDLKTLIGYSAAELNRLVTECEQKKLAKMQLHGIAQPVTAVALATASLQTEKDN
# How it was run: as §1
# ERG = target: T4, ERG (Homo sapiens, UniProt P11308 1-479); settings: protein: recombinant; tags: N-terminal GST; dsDNA, one strand shown
# T4 sequence: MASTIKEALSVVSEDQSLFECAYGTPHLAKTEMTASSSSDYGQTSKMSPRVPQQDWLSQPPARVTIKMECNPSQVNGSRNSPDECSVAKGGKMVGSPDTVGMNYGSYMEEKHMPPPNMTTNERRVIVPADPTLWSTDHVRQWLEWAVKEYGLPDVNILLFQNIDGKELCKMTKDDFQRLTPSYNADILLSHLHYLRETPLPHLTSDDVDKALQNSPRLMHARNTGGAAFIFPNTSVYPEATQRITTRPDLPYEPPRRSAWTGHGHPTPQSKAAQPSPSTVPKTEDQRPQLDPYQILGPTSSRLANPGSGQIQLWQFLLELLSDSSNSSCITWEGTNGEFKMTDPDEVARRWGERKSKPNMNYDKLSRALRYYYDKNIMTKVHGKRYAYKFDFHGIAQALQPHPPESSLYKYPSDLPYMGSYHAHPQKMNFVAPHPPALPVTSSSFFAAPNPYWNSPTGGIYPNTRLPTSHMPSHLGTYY
# How it was run: as §1
# ELF1 = ELF1 (Homo sapiens, UniProt P32519 1-619); settings: protein: recombinant; tags: N-terminal GST; dsDNA, one strand shown
# How it was run: as §1
# EHF = target: T5, EHF (Homo sapiens, UniProt Q9NZC4 1-300); settings: protein: recombinant; tags: N-terminal GST; dsDNA, one strand shown
# T5 sequence: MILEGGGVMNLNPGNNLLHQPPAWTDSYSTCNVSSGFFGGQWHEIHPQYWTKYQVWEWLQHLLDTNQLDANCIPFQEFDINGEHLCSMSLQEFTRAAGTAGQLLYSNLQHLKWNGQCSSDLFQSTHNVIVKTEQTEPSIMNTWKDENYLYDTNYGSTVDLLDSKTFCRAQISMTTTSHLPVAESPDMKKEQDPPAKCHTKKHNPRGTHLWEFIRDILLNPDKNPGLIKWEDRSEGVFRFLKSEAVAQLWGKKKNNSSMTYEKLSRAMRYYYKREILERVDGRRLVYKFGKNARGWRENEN
# How it was run: as §1
# SPI1 = SPI1 (Homo sapiens, UniProt P17947 1-270); settings: protein: recombinant; tags: N-terminal GST; dsDNA, one strand shown
# How it was run: as §1
# SPIB = SPIB (Homo sapiens, UniProt Q01892 1-262); settings: protein: recombinant; tags: N-terminal GST; dsDNA, one strand shown
# How it was run: as §1
# ELK3 = target: T6, ELK3 (Homo sapiens, UniProt P41970 1-407); settings: protein: recombinant; tags: N-terminal GST; dsDNA, one strand shown
# T6 sequence: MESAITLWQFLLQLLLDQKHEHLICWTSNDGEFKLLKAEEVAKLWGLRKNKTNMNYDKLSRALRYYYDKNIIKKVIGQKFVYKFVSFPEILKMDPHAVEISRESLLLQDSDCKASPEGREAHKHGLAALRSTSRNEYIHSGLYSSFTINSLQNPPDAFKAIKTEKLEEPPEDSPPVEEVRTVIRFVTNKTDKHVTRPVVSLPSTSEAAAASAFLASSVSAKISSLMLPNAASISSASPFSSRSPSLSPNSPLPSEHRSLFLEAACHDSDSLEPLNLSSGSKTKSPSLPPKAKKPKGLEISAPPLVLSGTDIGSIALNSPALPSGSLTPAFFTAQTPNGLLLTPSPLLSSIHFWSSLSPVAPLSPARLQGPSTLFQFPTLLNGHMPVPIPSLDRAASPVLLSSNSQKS
# How it was run: as §1
# FEV = target: T7, FEV (Homo sapiens, UniProt Q99581 1-238); settings: protein: recombinant; tags: N-terminal GST; dsDNA, one strand shown
# T7 sequence: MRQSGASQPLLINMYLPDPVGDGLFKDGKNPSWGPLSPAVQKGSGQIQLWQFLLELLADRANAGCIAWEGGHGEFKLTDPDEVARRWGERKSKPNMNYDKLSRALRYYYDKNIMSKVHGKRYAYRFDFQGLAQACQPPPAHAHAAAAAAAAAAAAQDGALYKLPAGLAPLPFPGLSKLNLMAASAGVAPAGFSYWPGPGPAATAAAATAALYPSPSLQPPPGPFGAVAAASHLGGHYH
# How it was run: as §1
# ETV5 = ETV5 (Homo sapiens, UniProt P41161 1-510); settings: protein: recombinant; tags: N-terminal GST; dsDNA, one strand shown
# How it was run: as §1
# HSF1 = HSF1 (Homo sapiens, UniProt Q00613 1-529); settings: protein: recombinant; tags: N-terminal GST; chain copies: 3; dsDNA, one strand shown
# How it was run: as §1
# SPIC = target: T8, SPIC (Homo sapiens, UniProt Q8N5J4 1-248); settings: protein: recombinant; tags: N-terminal GST; dsDNA, one strand shown
# T8 sequence: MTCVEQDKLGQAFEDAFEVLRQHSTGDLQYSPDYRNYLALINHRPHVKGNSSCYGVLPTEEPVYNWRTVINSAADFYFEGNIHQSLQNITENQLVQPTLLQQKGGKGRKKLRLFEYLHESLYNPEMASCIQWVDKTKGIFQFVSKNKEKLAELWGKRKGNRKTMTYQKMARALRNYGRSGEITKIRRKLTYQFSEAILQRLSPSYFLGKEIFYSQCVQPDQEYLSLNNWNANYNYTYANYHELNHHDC
# How it was run: as §1
# ELF4 = ELF4 (Homo sapiens, UniProt Q99607 1-663); settings: protein: recombinant; tags: N-terminal GST; dsDNA, one strand shown
# How it was run: as §1
# ELK4 = target: T9, ELK4 (Homo sapiens, UniProt P28324-2 1-405); settings: protein: recombinant; tags: N-terminal GST; dsDNA, one strand shown
# T9 sequence: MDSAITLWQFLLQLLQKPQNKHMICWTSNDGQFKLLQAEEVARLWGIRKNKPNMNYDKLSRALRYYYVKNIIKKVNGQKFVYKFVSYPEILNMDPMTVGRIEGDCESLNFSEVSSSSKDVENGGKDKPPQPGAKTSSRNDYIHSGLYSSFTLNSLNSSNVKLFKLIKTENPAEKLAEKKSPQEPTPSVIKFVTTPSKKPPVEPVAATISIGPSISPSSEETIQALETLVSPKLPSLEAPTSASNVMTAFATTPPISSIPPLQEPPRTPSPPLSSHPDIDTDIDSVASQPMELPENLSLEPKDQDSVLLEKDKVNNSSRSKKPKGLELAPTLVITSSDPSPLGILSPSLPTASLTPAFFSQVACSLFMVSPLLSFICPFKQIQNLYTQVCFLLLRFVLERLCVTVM
# How it was run: as §1
# ETV2 = target: T10, ETV2 (Homo sapiens, UniProt O00321 1-342); settings: protein: recombinant; tags: N-terminal GST; dsDNA, one strand shown
# T10 sequence: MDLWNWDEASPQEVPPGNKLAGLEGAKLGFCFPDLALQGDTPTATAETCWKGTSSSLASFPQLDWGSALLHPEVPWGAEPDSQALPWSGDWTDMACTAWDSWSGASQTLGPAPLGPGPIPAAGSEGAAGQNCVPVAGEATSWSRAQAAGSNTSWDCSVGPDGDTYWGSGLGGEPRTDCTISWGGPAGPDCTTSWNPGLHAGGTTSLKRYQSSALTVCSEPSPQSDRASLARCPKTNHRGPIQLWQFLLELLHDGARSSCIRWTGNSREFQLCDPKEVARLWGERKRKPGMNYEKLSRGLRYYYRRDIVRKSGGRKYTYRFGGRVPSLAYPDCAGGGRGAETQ
# How it was run: as §1
# ELF3 = target: T11, ELF3 (Homo sapiens, UniProt P78545 1-371); settings: protein: recombinant; tags: N-terminal GST; dsDNA, one strand shown
# T11 sequence: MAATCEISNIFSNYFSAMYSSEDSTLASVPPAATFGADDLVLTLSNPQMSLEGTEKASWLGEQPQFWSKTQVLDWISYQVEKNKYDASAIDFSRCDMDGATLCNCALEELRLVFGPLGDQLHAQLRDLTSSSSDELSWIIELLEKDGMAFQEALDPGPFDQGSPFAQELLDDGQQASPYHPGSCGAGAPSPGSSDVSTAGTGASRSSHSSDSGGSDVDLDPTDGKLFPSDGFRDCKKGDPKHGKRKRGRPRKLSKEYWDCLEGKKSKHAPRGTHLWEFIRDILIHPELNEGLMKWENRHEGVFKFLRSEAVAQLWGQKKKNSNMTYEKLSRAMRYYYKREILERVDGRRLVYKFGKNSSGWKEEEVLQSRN
# How it was run: as §1
# CRX = CRX (Homo sapiens, UniProt O43186 1-299); settings: protein: recombinant; tags: N-terminal GST; dsDNA, one strand shown
# How it was run: as §1
# ETV1 = ETV1 (Homo sapiens, UniProt P50549 1-477); settings: protein: recombinant; tags: N-terminal GST; dsDNA, one strand shown
# How it was run: as §1
# Chain of HSF1 (Q00613 whole entry): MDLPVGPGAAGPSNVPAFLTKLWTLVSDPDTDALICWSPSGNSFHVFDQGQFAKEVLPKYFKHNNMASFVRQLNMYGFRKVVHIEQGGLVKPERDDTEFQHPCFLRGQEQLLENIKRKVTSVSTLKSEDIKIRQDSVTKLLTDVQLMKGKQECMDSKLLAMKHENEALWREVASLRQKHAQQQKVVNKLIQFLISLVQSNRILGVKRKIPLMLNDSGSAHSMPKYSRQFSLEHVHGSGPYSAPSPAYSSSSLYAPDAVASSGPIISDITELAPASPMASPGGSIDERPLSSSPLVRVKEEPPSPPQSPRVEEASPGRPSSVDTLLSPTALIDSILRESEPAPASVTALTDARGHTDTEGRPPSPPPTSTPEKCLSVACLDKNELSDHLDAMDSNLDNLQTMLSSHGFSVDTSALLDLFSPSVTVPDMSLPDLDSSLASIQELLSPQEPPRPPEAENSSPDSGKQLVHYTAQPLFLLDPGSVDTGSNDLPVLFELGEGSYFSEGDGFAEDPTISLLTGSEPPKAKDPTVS
# Chain of SPIB (Q01892 whole entry): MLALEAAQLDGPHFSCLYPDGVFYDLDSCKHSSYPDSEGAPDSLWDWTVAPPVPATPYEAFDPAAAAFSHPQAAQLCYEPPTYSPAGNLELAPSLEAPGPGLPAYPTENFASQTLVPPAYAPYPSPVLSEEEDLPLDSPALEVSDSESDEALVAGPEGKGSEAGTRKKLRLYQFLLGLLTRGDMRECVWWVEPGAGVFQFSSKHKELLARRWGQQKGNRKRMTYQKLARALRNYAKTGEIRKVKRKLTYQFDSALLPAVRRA
# Chain of ELF1 (P32519 whole entry): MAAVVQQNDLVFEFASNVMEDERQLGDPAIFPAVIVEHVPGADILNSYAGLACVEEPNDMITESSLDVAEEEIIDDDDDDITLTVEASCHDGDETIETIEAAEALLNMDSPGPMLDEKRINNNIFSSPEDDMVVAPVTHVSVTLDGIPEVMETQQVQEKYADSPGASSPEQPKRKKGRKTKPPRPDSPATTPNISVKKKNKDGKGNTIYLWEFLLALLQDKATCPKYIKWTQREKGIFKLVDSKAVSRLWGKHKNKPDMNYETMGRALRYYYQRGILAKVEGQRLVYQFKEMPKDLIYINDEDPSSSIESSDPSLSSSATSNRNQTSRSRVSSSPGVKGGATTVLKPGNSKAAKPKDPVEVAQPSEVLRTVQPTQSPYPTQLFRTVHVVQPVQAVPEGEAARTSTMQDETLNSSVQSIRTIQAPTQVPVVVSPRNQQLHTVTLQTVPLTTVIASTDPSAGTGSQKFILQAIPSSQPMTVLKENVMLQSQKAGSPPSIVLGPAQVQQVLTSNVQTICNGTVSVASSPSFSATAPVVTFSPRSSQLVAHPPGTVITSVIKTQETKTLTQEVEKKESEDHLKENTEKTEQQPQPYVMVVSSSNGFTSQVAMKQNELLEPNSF
# Chain of CRX (O43186 whole entry): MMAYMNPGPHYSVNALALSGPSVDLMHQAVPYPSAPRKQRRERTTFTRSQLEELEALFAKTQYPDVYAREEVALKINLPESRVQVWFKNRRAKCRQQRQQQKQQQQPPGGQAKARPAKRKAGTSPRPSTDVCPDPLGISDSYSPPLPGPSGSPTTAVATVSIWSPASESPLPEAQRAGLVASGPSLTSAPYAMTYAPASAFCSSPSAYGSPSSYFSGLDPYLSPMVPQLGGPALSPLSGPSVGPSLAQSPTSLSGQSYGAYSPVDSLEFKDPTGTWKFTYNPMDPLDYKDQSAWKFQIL
# Chain of ELF4 (Q99607 whole entry): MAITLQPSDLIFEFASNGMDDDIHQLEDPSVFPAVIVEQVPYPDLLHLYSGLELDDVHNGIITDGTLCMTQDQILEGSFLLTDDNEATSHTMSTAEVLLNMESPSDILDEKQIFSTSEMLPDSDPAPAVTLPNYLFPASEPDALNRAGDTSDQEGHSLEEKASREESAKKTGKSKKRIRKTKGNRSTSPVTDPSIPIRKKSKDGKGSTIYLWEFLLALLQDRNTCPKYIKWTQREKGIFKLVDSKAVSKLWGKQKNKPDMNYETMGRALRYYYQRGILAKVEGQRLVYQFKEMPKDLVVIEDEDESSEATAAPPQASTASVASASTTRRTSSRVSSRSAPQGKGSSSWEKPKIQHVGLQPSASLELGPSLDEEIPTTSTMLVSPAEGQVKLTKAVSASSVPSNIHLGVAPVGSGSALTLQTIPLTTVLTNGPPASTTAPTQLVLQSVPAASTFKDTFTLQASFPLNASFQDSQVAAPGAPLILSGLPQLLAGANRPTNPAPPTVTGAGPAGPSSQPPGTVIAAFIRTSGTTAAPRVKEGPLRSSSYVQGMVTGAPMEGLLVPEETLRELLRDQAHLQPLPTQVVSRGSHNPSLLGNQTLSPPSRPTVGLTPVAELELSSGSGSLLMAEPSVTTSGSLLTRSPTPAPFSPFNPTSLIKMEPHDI
# Chain of ETV1 (P50549 whole entry): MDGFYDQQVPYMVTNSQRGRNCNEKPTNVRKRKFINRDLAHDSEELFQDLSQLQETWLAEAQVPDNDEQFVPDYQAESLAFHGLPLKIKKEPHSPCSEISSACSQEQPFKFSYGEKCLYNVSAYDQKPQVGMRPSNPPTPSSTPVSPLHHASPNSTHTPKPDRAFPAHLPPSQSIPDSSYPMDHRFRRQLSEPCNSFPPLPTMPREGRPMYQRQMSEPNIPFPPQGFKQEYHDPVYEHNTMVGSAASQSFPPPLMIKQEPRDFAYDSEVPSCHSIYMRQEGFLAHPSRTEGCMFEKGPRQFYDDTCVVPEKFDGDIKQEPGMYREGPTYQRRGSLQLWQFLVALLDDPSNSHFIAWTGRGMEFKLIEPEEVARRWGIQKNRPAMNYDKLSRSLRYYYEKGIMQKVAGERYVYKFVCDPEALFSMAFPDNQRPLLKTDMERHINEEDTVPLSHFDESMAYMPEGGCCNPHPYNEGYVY
# Chain of ETV5 (P41161 whole entry): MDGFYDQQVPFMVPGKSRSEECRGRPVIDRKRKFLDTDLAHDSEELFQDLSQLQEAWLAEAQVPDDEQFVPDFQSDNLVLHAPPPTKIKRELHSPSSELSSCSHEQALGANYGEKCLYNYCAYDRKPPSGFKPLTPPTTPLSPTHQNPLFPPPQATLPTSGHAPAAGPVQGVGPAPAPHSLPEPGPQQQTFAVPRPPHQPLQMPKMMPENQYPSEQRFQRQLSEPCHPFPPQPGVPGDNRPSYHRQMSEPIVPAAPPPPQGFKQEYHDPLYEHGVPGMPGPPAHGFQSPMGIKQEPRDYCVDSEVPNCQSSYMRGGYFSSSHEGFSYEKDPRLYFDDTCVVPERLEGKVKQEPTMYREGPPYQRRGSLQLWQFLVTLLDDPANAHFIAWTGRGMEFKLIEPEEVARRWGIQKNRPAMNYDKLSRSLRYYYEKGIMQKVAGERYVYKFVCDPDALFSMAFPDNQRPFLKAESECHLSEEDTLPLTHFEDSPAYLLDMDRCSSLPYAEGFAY
sequence,measurement,setting,value
CTAGCA,binding signal,FLI1,"1.28 fold enrichment (6-mer frequency, TF over GST control)"
same,binding signal,ELK1,"1.26 fold enrichment (6-mer frequency, TF over GST control)"
same,binding signal,GABPA,"1.2 fold enrichment (6-mer frequency, TF over GST control)"
same,binding signal,ERG,"1.18 fold enrichment (6-mer frequency, TF over GST control)"
same,binding signal,ELF1,"1.26 fold enrichment (6-mer frequency, TF over GST control)"
same,binding signal,EHF,"1.23 fold enrichment (6-mer frequency, TF over GST control)"
same,binding signal,SPI1,"1.14 fold enrichment (6-mer frequency, TF over GST control)"
same,binding signal,SPIB,"1.24 fold enrichment (6-mer frequency, TF over GST control)"
same,binding signal,ELK3,"1.33 fold enrichment (6-mer frequency, TF over GST control)"
same,binding signal,FEV,"1.27 fold enrichment (6-mer frequency, TF over GST control)"
same,binding signal,ETV5,"1.25 fold enrichment (6-mer frequency, TF over GST control)"
same,binding signal,HSF1,"2.11 fold enrichment (6-mer frequency, TF over GST control)"
same,binding signal,SPIC,"1.11 fold enrichment (6-mer frequency, TF over GST control)"
same,binding signal,ELF4,"1.3 fold enrichment (6-mer frequency, TF over GST control)"
same,binding signal,ELK4,"1.25 fold enrichment (6-mer frequency, TF over GST control)"
same,binding signal,ETV2,"1.35 fold enrichment (6-mer frequency, TF over GST control)"
same,binding signal,ELF3,"1.21 fold enrichment (6-mer frequency, TF over GST control)"
same,binding signal,CRX,"1.34 fold enrichment (6-mer frequency, TF over GST control)"
same,binding signal,ETV1,"1.24 fold enrichment (6-mer frequency, TF over GST control)"
